# Substitutions are numbered along the chain they refer to.
# What was measured:
# Assay in all cases: PBM; 200 nM protein, PBS
# Settings in all cases: dsDNA, one strand shown
# NKX2-5 [1] = molecular target: NKX2-5 (Homo sapiens, UniProt P52952 125-210, R139K)
# NKX2-4 [2] = molecular target: T1, NKX2-4 (Homo sapiens, UniProt Q9H2Z4 175-261, P217L)
# T1 sequence: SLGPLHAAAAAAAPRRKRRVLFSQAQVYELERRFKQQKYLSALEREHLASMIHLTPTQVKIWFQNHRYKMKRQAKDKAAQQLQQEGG
# NKX2-4 [3] = molecular target: T2, NKX2-4 (Homo sapiens, UniProt Q9H2Z4 175-261, T231S)
# T2 sequence: T1 sequence with L43P, T57S
# NKX2-4 [4] = molecular target: T3, NKX2-4 (Homo sapiens, UniProt Q9H2Z4 175-261)
# T3 sequence: T1 sequence with L43P
# NKX2-4 [5] = molecular target: T4, NKX2-4 (Homo sapiens, UniProt Q9H2Z4 175-261, R246Q)
# T4 sequence: T1 sequence with L43P, R72Q
# NKX2-5 [6] = molecular target: NKX2-5 (Homo sapiens, UniProt P52952 125-210)
# NKX2-5 (Homo sapiens, UniProt P52952 125-210), sequence (P52952 125-210): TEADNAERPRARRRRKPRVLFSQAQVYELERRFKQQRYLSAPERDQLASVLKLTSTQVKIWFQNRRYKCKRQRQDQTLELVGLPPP
# VENTX [7] = molecular target: T5, VENTX (Homo sapiens, UniProt O95231 78-163, R121Q)
# T5 sequence: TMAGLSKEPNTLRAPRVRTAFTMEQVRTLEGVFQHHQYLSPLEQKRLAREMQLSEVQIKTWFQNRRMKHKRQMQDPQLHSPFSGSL
# VENTX [8] = molecular target: T6, VENTX (Homo sapiens, UniProt O95231 78-163)
# T6 sequence: T5 sequence with Q44R
# VENTX [9] = molecular target: T7, VENTX (Homo sapiens, UniProt O95231 78-163, Y115F)
# T7 sequence: T5 sequence with Y38F, Q44R
# ALX1 [10] = molecular target: ALX1 (Homo sapiens, UniProt Q15699 118-204, L144V)
# ALX1 (Homo sapiens, UniProt Q15699 118-204, L144V), sequence (Q15699 118-204 L144V): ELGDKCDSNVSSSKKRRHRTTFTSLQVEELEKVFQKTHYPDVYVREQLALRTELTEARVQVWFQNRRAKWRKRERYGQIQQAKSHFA
# ALX1 [11] = molecular target: ALX1 (Homo sapiens, UniProt Q15699 118-204, L144R)
# ALX1 (Homo sapiens, UniProt Q15699 118-204, L144R), sequence (Q15699 118-204 L144R): as the sequence (Q15699 118-204 L144V) above, with V27R counted along it
# ALX1 [12] = molecular target: ALX1 (Homo sapiens, UniProt Q15699 118-204)
# ALX1 (Homo sapiens, UniProt Q15699 118-204), sequence (Q15699 118-204): as the sequence (Q15699 118-204 L144V) above, with V27L counted along it
# NKX2-6 [13] = molecular target: T8, NKX2-6 (Homo sapiens, UniProt A6NCS4 118-204, R150C)
# T8 sequence: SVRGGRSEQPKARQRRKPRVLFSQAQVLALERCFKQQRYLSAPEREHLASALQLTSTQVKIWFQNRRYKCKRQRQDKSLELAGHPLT
# NKX2-6 [14] = molecular target: T9, NKX2-6 (Homo sapiens, UniProt A6NCS4 118-204)
# T9 sequence: T8 sequence with C33R
# NKX2-6 [15] = molecular target: T10, NKX2-6 (Homo sapiens, UniProt A6NCS4 118-204, F151L)
# T10 sequence: T8 sequence with C33R, F34L
# NKX3-2 [16] = molecular target: NKX3-2 (Homo sapiens, UniProt P78367 192-278, P234S)
# NKX3-2 (Homo sapiens, UniProt P78367 192-278, P234S), sequence (P78367 192-278 P234S): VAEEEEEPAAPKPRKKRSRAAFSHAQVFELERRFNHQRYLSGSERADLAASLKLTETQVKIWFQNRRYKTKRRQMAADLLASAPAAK
# NKX3-2 [17] = molecular target: NKX3-2 (Homo sapiens, UniProt P78367 192-278)
# NKX3-2 (Homo sapiens, UniProt P78367 192-278), sequence (P78367 192-278): as the sequence (P78367 192-278 P234S) above, with S43P counted along it
# NKX2-5 (Homo sapiens, UniProt P52952 125-210, R139K), sequence (P52952 125-210 R139K): as the sequence (P52952 125-210) above, with R15K counted along it
sequence,measurement,setting,value
TACCGGTA,binding signal,NKX2-5 [1],"8.84 upbm affinity estimate (log intensity, higher = more binding, comparable within an allelic series)"
same,binding signal,NKX2-4 [2],"9.99 upbm affinity estimate (log intensity, higher = more binding, comparable within an allelic series)"
same,binding signal,NKX2-4 [3],"10.1 upbm affinity estimate (log intensity, higher = more binding, comparable within an allelic series)"
same,binding signal,NKX2-4 [4],"9.94 upbm affinity estimate (log intensity, higher = more binding, comparable within an allelic series)"
same,binding signal,NKX2-4 [5],"10.1 upbm affinity estimate (log intensity, higher = more binding, comparable within an allelic series)"
same,binding signal,NKX2-5 [6],"8.86 upbm affinity estimate (log intensity, higher = more binding, comparable within an allelic series)"
CCGGTGGC,binding signal,NKX2-5 [1],"8.61 upbm affinity estimate (log intensity, higher = more binding, comparable within an allelic series)"
same,binding signal,VENTX [7],"7.92 upbm affinity estimate (log intensity, higher = more binding, comparable within an allelic series)"
same,binding signal,VENTX [8],"8.15 upbm affinity estimate (log intensity, higher = more binding, comparable within an allelic series)"
same,binding signal,VENTX [9],"8 upbm affinity estimate (log intensity, higher = more binding, comparable within an allelic series)"
same,binding signal,ALX1 [10],"6.52 upbm affinity estimate (log intensity, higher = more binding, comparable within an allelic series)"
same,binding signal,ALX1 [11],"6.41 upbm affinity estimate (log intensity, higher = more binding, comparable within an allelic series)"
same,binding signal,ALX1 [12],"6.47 upbm affinity estimate (log intensity, higher = more binding, comparable within an allelic series)"
same,binding signal,NKX2-5 [6],"8.93 upbm affinity estimate (log intensity, higher = more binding, comparable within an allelic series)"
CACTTGAG,binding signal,NKX2-5 [1],"13.3 upbm affinity estimate (log intensity, higher = more binding, comparable within an allelic series)"
same,binding signal,NKX2-4 [2],"12.9 upbm affinity estimate (log intensity, higher = more binding, comparable within an allelic series)"
same,binding signal,NKX2-4 [3],"13.3 upbm affinity estimate (log intensity, higher = more binding, comparable within an allelic series)"
same,binding signal,NKX2-4 [4],"12.8 upbm affinity estimate (log intensity, higher = more binding, comparable within an allelic series)"
same,binding signal,NKX2-6 [13],"12.1 upbm affinity estimate (log intensity, higher = more binding, comparable within an allelic series)"
same,binding signal,NKX2-6 [14],"14 upbm affinity estimate (log intensity, higher = more binding, comparable within an allelic series)"
same,binding signal,NKX2-4 [5],"13.5 upbm affinity estimate (log intensity, higher = more binding, comparable within an allelic series)"
same,binding signal,NKX2-6 [15],"11.3 upbm affinity estimate (log intensity, higher = more binding, comparable within an allelic series)"
same,binding signal,NKX2-5 [6],"13.2 upbm affinity estimate (log intensity, higher = more binding, comparable within an allelic series)"
AGTCCGGG,binding signal,NKX2-5 [1],"9.14 upbm affinity estimate (log intensity, higher = more binding, comparable within an allelic series)"
same,binding signal,NKX2-4 [2],"9.61 upbm affinity estimate (log intensity, higher = more binding, comparable within an allelic series)"
same,binding signal,NKX2-4 [3],"9.48 upbm affinity estimate (log intensity, higher = more binding, comparable within an allelic series)"
same,binding signal,NKX2-4 [4],"9.52 upbm affinity estimate (log intensity, higher = more binding, comparable within an allelic series)"
same,binding signal,NKX2-4 [5],"9.63 upbm affinity estimate (log intensity, higher = more binding, comparable within an allelic series)"
same,binding signal,NKX2-5 [6],"9.09 upbm affinity estimate (log intensity, higher = more binding, comparable within an allelic series)"
ACACTTCA,binding signal,NKX2-5 [1],"12.3 upbm affinity estimate (log intensity, higher = more binding, comparable within an allelic series)"
same,binding signal,NKX2-4 [2],"12.6 upbm affinity estimate (log intensity, higher = more binding, comparable within an allelic series)"
same,binding signal,NKX2-4 [3],"13 upbm affinity estimate (log intensity, higher = more binding, comparable within an allelic series)"
same,binding signal,NKX2-4 [4],"12.5 upbm affinity estimate (log intensity, higher = more binding, comparable within an allelic series)"
same,binding signal,NKX2-6 [14],"13.3 upbm affinity estimate (log intensity, higher = more binding, comparable within an allelic series)"
same,binding signal,NKX2-4 [5],"13.1 upbm affinity estimate (log intensity, higher = more binding, comparable within an allelic series)"
same,binding signal,NKX2-6 [15],"10.8 upbm affinity estimate (log intensity, higher = more binding, comparable within an allelic series)"
same,binding signal,NKX2-5 [6],"12.3 upbm affinity estimate (log intensity, higher = more binding, comparable within an allelic series)"
TAAGTGTA,binding signal,NKX2-5 [1],"12.5 upbm affinity estimate (log intensity, higher = more binding, comparable within an allelic series)"
same,binding signal,NKX2-4 [2],"12.4 upbm affinity estimate (log intensity, higher = more binding, comparable within an allelic series)"
same,binding signal,NKX2-4 [3],"12.8 upbm affinity estimate (log intensity, higher = more binding, comparable within an allelic series)"
same,binding signal,NKX2-4 [4],"12.3 upbm affinity estimate (log intensity, higher = more binding, comparable within an allelic series)"
same,binding signal,NKX2-6 [13],"11.7 upbm affinity estimate (log intensity, higher = more binding, comparable within an allelic series)"
same,binding signal,NKX2-6 [14],"13.4 upbm affinity estimate (log intensity, higher = more binding, comparable within an allelic series)"
same,binding signal,NKX2-4 [5],"12.9 upbm affinity estimate (log intensity, higher = more binding, comparable within an allelic series)"
same,binding signal,NKX2-6 [15],"10.9 upbm affinity estimate (log intensity, higher = more binding, comparable within an allelic series)"
same,binding signal,NKX2-5 [6],"12.4 upbm affinity estimate (log intensity, higher = more binding, comparable within an allelic series)"
AAGTGGAC,binding signal,NKX2-5 [1],"12.5 upbm affinity estimate (log intensity, higher = more binding, comparable within an allelic series)"
same,binding signal,NKX2-4 [2],"12.4 upbm affinity estimate (log intensity, higher = more binding, comparable within an allelic series)"
same,binding signal,NKX2-4 [3],"12.9 upbm affinity estimate (log intensity, higher = more binding, comparable within an allelic series)"
same,binding signal,NKX2-6 [13],"11.8 upbm affinity estimate (log intensity, higher = more binding, comparable within an allelic series)"
same,binding signal,NKX2-6 [14],"13.4 upbm affinity estimate (log intensity, higher = more binding, comparable within an allelic series)"
same,binding signal,NKX2-6 [15],"10.4 upbm affinity estimate (log intensity, higher = more binding, comparable within an allelic series)"
same,binding signal,NKX3-2 [16],"12.7 upbm affinity estimate (log intensity, higher = more binding, comparable within an allelic series)"
same,binding signal,NKX2-5 [6],"12.4 upbm affinity estimate (log intensity, higher = more binding, comparable within an allelic series)"
same,binding signal,NKX3-2 [17],"12.8 upbm affinity estimate (log intensity, higher = more binding, comparable within an allelic series)"
AAGTGCCC,binding signal,NKX2-5 [1],"12.4 upbm affinity estimate (log intensity, higher = more binding, comparable within an allelic series)"
same,binding signal,NKX2-4 [2],"12.5 upbm affinity estimate (log intensity, higher = more binding, comparable within an allelic series)"
same,binding signal,NKX2-4 [3],"12.8 upbm affinity estimate (log intensity, higher = more binding, comparable within an allelic series)"
same,binding signal,NKX2-4 [4],"12.3 upbm affinity estimate (log intensity, higher = more binding, comparable within an allelic series)"
same,binding signal,NKX2-6 [13],"11.6 upbm affinity estimate (log intensity, higher = more binding, comparable within an allelic series)"
same,binding signal,NKX2-4 [5],"13 upbm affinity estimate (log intensity, higher = more binding, comparable within an allelic series)"
same,binding signal,NKX2-6 [15],"10.8 upbm affinity estimate (log intensity, higher = more binding, comparable within an allelic series)"
same,binding signal,NKX3-2 [16],"12.9 upbm affinity estimate (log intensity, higher = more binding, comparable within an allelic series)"
same,binding signal,NKX2-5 [6],"12.4 upbm affinity estimate (log intensity, higher = more binding, comparable within an allelic series)"
same,binding signal,NKX3-2 [17],"12.9 upbm affinity estimate (log intensity, higher = more binding, comparable within an allelic series)"

# Source: publication PMC11006913
